PubChem BioAssay (NCATS)
Records with an inconclusive call do not appear. Active and inactive are the calls of the source. The call rests on the fitted dose curve; in most records, active means well fitted curve in the direction sought with a large enough effect; inconclusive means small, poorly fitted or top-dose-only effect, or another doubt; inactive means no such curve, though single readings can be large; an effect the other way counts as inactive or inconclusive.

biological target: Cytochrome P450 2C9 (Homo sapiens) (UniProt P11712); assay: qHTS Assay for Inhibitors and Substrates of Cytochrome P450 2C9 (AID 883); conditions: recombinant CYP2C9, luciferin-H luminescence, 60 min; series mostly up to 57.1 µM; activity change, negative = inhibition: at the top concentration; further: nearly all actives have a fitted effect of over 60% in size; on activity change, negative = inhibition: on the % scale 0 is the no-effect control and ±100 the full control effect
Sequence (P11712 whole entry, looked up): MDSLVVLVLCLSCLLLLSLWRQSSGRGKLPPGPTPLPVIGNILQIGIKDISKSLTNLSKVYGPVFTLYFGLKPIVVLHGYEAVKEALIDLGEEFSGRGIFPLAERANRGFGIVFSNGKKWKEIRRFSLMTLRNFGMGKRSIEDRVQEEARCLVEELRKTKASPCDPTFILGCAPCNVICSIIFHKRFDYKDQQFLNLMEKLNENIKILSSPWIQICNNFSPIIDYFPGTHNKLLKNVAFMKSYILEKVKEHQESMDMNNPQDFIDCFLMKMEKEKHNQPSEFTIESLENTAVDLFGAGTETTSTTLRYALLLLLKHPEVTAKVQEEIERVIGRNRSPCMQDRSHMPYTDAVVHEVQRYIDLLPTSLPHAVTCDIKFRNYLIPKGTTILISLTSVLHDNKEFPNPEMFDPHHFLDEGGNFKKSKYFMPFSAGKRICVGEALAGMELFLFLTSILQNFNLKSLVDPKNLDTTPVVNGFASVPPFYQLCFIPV
Procedure: NIH Molecular Libraries Screening Centers Network [MLSCN] NIH Chemical Genomics Center [NCGC] MLSCN Grant: None NCGC Assay Overview: The P450 gene superfamily is involved in the metabolism and clearance of xenobiotics. This assay used human CYP2C9 to measure the hydroxylation of deoxyluciferin (Luciferin-H; P450 Glo-Buffer) to luciferin. The luciferin is then measured by luminescence after the addition of a luciferase detection reagent. Luciferin-H concentration in the assay was equal to its Michaelis constant KM for CYP2C9. Inhibitors and some substrates limit the production of luciferin, and decrease measured luminescence.
NCGC Assay Protocol Summary: Two uL of enzyme and substrate mix (final concentrations: 10nM CYP2C9, 100uM Luciferin-H, 25mM KPO4) were dispensed into a white, solid bottom 1536-well microtiter plate. 23nL of compound was transferred by a pin tool. The plate was incubated at 37C for 10 min. Two uL of an NADPH regeneration solution (Promega supplied reagent) was dispensed and the reaction was allowed to continue for 60 min at 37C. Then the reaction was stopped by reconstituted P450 Glo-Buffer. After another 20 min of incubation the plate was read on the ViewLux (Perkin Elmer) at 60 sec exposure and 2x2 binning. This protocol was carried out with Promega-Glo reagents and further information can be found at http://www.promega.com/tbs/tb325/tb325.pdf. Data were normalized to the to AC100 inhibition (57uM sulphaphenazole). Keywords: P450, CYP2C9, Luciferase, MLSMR, MLSCN, NIH Roadmap, qHTS, NCGC
Potency means the concentration at half of the fitted maximal effect.

Row | SMILES | activity change, negative = inhibition | Potency
1 | NS(=O)(=O)c1cc(Cl)c(Cl)c(S(N)(=O)=O)c1 | 177% [at 25.6 µM] (inactive) | –
2 | Cc1ccc(NC(=O)c2cccc(N(C)C)c2)cc1NC(=O)c1ccc(O)cc1 | 54.4% (inactive) | –
3 | Clc1ccc(COC(Cn2ccnc2)c2ccc(Cl)cc2Cl)c(Cl)c1 (centres undefined) | – | 0.316 µM (active)
4 | CN1CCN2c3ncccc3Cc3ccccc3C2C1 (centres undefined) | – | 0.0501 µM (active)
5 | Cc1cc2nc3c(=O)[nH]c(=O)nc-3n(CC(O)C(O)C(O)CO)c2cc1C (centres undefined) | 15.8% (inactive) | –
6 | CCC(=C(CC)c1ccc(O)cc1)c1ccc(O)cc1 | – | 12.6 µM (active)
7 | NC(=O)c1nnn(Cc2cc(Cl)c(C(=O)c3ccc(Cl)cc3)c(Cl)c2)c1N | 52.5% [at 11.4 µM] (inactive) | –
8 | Cc1cc(NC(=O)Nc2ccc(N(C)C)cc2)c2cc(F)cc(F)c2n1 | – | 6.31 µM (active)

biological target: Cytochrome P450 3A4 (Homo sapiens) (UniProt P08684); assay: qHTS Assay for Inhibitors and Substrates of Cytochrome P450 3A4 (AID 884); conditions: recombinant CYP3A4, Luciferin-PPXE luminescence; series mostly up to 57.1 µM; activity change, negative = inhibition: at the top concentration; further: nearly all actives have a fitted effect of over 50% in size; on activity change, negative = inhibition: on the % scale 0 is the no-effect control and ±100 the full control effect
Sequence (P08684 whole entry, looked up): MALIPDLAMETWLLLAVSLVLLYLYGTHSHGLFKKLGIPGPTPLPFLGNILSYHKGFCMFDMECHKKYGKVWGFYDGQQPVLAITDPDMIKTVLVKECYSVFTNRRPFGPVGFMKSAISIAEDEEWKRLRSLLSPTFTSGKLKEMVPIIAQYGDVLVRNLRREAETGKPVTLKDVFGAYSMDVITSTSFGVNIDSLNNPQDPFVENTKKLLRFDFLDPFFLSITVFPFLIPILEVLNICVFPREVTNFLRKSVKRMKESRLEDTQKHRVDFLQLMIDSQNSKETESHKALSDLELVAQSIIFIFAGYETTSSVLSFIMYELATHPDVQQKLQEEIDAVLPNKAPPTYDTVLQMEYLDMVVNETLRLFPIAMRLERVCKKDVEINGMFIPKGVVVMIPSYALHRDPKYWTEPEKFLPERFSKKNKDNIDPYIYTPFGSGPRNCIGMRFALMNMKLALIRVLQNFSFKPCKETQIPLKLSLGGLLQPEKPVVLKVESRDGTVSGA
How it was run: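 20 nM human CYP3A4 with 25 uM Luciferin-PPXE (at KM) in 200 mM KPO4, preincubated 10 min with compound; NADPH regeneration started a 60 min RT reaction. Luciferin detected by luminescence, normalized to 57 uM ketoconazole as full inhibition.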

Row | SMILES | activity change, negative = inhibition | Potency
9 | CC(NCCc1ccc(O)cc1)C(O)c1ccc(O)cc1 (centres undefined) | -19.1% (inactive) | –
10 | CC[C@H](C)C(=O)O[C@H]1C[C@H](O)C=C2C=C[C@H](C)[C@H](CC[C@@H](O)C[C@@H](O)CC(=O)O)[C@H]21 | -13.6% (inactive) | –
11 | CN1C(=O)C(Cc2c[nH]c3ccccc23)NC1=S (centres undefined) | – | 6.31 µM (active)
12 | COC1CCC(C(=O)c2ccc3nc4c(cc3c2)CCCO4)CC1 (centres undefined) | 125% (inactive) | –
13 | CS(=O)(=O)c1ccc(C2=C(c3ccccc3)C(=O)OC2)cc1 | -16.7% (inactive) | –
14 | Cc1cc2nc3c(=O)[nH]c(=O)nc-3n(CC(O)C(O)C(O)CO)c2cc1C (centres undefined) | -22.3% (inactive) | –
15 | COc1ccc2cc1Oc1ccc(cc1)C[C@H]1c3cc(c(OC)cc3CCN1C)Oc1c(OC)c(OC)cc3c1[C@H](C2)N(C)CC3 | -26.1% (inactive) | –
16 | Cc1cc(NC(=O)Nc2ccc(N(C)C)cc2)c2cc(F)cc(F)c2n1 | – | 6.31 µM (active)

biological target: Cytochrome P450 3A4 (Homo sapiens) (UniProt P08684); assay: qHTS Assay for Activators of Cytochrome P450 3A4 (AID 885); conditions: recombinant CYP3A4, Luciferin-PPXE luminescence, 60 min; series mostly up to 57.1 µM; activity change, positive = activation: at the top concentration; further: nearly all actives have a fitted effect of over 65% in size
How it was run: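 Signal was normalized against complete inhibition by 57 uM ketoconazole. The reaction used 20nM CYP3A4 with 25uM Luciferin-PPXE, 10-min compound preincubation and a 60-min NADPH-supported step at RT.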

Row | SMILES | activity change, positive = activation | Potency
17 | CCCCC(C=O)NC(=O)C(CC(C)C)NC(=O)OCc1ccccc1 (centres undefined) | -79.3% (inactive) | –
18 | CN(C)c1ccccc1CN1CCCN(Cc2ccccc2N(C)C)C1c1ccncc1 | -30.9% [at 11.4 µM] (inactive) | –
19 | Cc1ccc2c(c1)C(=O)[C@]1(O)CCN(c3ccccc3)C1=N2 | -71.6% (inactive) | –
20 | CC1(C)OC2CC3C4CC(F)C5=CC(=O)C=CC5(C)C4C(O)CC3(C)[C@]2(C(=O)CO)O1 (some centres undefined) | -44.8% (inactive) | –
21 | CN1C(=O)C(Cc2c[nH]c3ccccc23)NC1=S (centres undefined) | -108% (inactive) | –
22 | O=c1cc(-c2ccc(O)c(O)c2)oc2cc(O)cc(O)c12 | -56% [at 25.6 µM] (inactive) | –
23 | COC1CCC(C(=O)c2ccc3nc4c(cc3c2)CCCO4)CC1 (centres undefined) | – | 5.01 µM (active)
24 | Cc1cc(NC(=O)Nc2ccc(N(C)C)cc2)c2cc(F)cc(F)c2n1 | -61.3% (inactive) | –
